# ATXN viability: viability counter-screen for ATXN expression inhibitors; S2 cells (HEK-293 line with an ATXN2-luciferase reporter) viability, CellTiter-Fluor protease fluorescence, 24 h; Potency, µM (series often up to 56.7 µM), usual class: cytotoxic; 400,000 tested, 0.49% active; AID 651635; also: nearly all actives have a fitted effect of over 40% in size
# ATXN2 expr inh: ATXN2 expression inhibition; HEK-293 ATXN2-luciferase reporter, luminescence, 24 h; Potency, µM (series often up to 57 µM), for inactives: at the highest dose activity change, negative = inhibition, hits mostly inhibitors; 360,000 tested, 0.72% active; AID 1745845; also: % is scaled to controls: 0 for no effect and ±100 for the full control effect; nearly all actives have a fitted effect of over 55% in size
#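 qHTS (up to 57 uM final) was run with 24 h compound exposure of reporter cells at 37 °C. Each well was multiplexed: SteadyGlo luminescence measured ATXN2-luciferase expression after a fluorogenic Gly-Phe-AFC viability readout (25 uM final).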
# HepG2 tox: counter-screen for TGF-b inhibitors: cytotoxicity in HepG2 cells; HepG2 CAGA-GFP viability, ATP luminescence, 18 h; Potency, µM (doses to about 46.1 µM), inactives show top-dose activity change, negative = cytotoxicity, actives largely listed as cytotoxic; 410,000 tested, 0.76% active
#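 HepG2 CAGA-GFP cells (1000/well, DMEM with 1% FBS) received compound, then TGF-beta at 500 pg/mL final, and were incubated 18 hours at 37 degrees C. Viability was read by CellTiter-Glo luminescence. Media-only wells were set as complete cell-killing and DMSO as no toxicity.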
# DT40 TDP1 CPT: growth inhibition of DT40 Tdp1-/-;hTDP1 cells with camptothecin (screen for TDP1 inhibitors) | chicken DT40 Tdp1-/-;hTDP1 cells + 20 nM CPT, ATP luminescence, 48 h | Potency, µM (series often up to 46.2 µM), for inactives: top-dose activity change, negative = growth inhibition, actives largely listed as inhibitors | 420,000 tested, 12% active | AID 686979; also: % is scaled to controls: 0 for no effect and ±100 for the full control effect; nearly all actives have a fitted effect of over 55% in size
#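 Chicken DT40 Tdp1-/- cells stably complemented with human TDP1 were seeded at 400 cells/well in medium containing 20 nM camptothecin, exposed to pin-transferred compounds, and grown at 37 °C for at least 48 hr. Viability was read as ATP luminescence.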
# DT40 TDP1 no CPT: qHTS for Inhibitors of human tyrosyl-DNA phosphodiesterase 1 (TDP1): qHTS in cells in absence of CPT; DT40 Tdp1-/- hTDP1 cells, no CPT, ATP luminescence, 48 h; Potency, µM (doses to about 46.2 µM), without a hit: at the highest dose activity change, negative = growth inhibition, most hits filed as inhibitors; 420,000 tested, 15% active; AID 686978, 2013; also: % is scaled to controls: 0 for no effect and ±100 for the full control effect; nearly all actives have a fitted effect of over 55% in size
#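 DT40 Tdp1-/-;hTDP1 cells, no CPT (DMSO vehicle only), 400 cells/well; compounds pin-transferred; ≥48 hr, 37 °C; CellTiter-Glo 30 min RT dark, luminescence read.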
# TGFb inhibitor: TGF-b pathway inhibition. HepG2 CAGA-GFP TGF-b/SMAD3 reporter, GFP fluorescence, 18 h; TGF-beta stimulated, 500 pg/mL final. Potency, µM (top dose mostly 46.1 µM), inactives show top-dose activity, negative = inhibition, hits mostly inhibitors. 410,000 tested, 1.2% active. AID 588855; also: % is scaled to controls: 0 for no effect and ±100 for the full control effect; nearly all actives have a fitted effect of over 65% in size
#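 Read-out: total well GFP (ex488/em500-530) summed from mean per-cell fluorescence. Cells: HEPG2 CAGA-GFP, 1% FBS DMEM, 18 h at 37 degrees C with 500 pg/mL final TGF-beta. Unstimulated wells served as the full-inhibition control; stimulated DMSO wells = 0%.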
# Numbers without * were called inactive; i = inactive; ? = inconclusive; · = not tested or not shown; [ ] = another dose, or the depositor's remark. Rows were chosen to be rich in hits. Some 17% of all compounds tested hit in one or more screens of this group. Calls follow the shape of the dose curve; as a rule, active = well fitted curve in the direction sought with a large enough effect; inconclusive = small, poorly fitted or top-dose-only effect, or another doubt; inactive = no such curve, though single readings can be large; an effect the other way counts as inactive or inconclusive. Potency is read from the fitted curve at half-maximal effect.
SMILES,ATXN viability,ATXN2 expr inh,HepG2 tox,DT40 TDP1 CPT,DT40 TDP1 no CPT,TGFb inhibitor
CCOc1ccccc1NC(=O)COC(=O)COc1c(Cl)cc(Cl)c2ccc(C)nc12,i,-4.2%,-4.9%,-17.3%,0.4%,-4.0%
COc1ccccc1C(=O)N1CCCC(C)(C(=O)NS(=O)(=O)C2CC2)C1 (centres undefined),i,0.1%,-9.8%,?,1.64µM*,23.7%
COc1ccccc1CNC(=O)c1oc2ccc3c(c2c1C)C(=O)CC(C)(C)O3,·,·,-20.2%,?,16.4µM*,·
Cn1cc(C=O)c2cc(F)ccc21,i,·,-9.0%,-1.3%,0.0%,4.4%
Cc1ccc(-c2nnc(Nc3ccc4c(c3)OCO4)c3ccccc23)cc1S(N)(=O)=O,i,-13.4%,2.4%,?,?,?
CCn1c(O)c(N=NC(=O)Cn2ccc(C(F)(F)F)n2)c2ccccc21,i,-3.6%,-34.5%,-27.4%,?,?
CC1(C)CC(C(CC(=O)O)c2ccccc2)CCO1 (centres undefined),i,0.2%,0.2%,0.3%,1.4%,-1.5%
COc1ccccc1CNC(=O)CCC1N=C2c3ccccc3N=C(SCc3ccccc3Cl)N2C1=O (centres undefined),·,·,-5.4%,?,?,?
COc1ccccc1OCC(=O)Nc1oc(-c2ccccc2)c(-c2ccccc2)c1C#N,i,-4.6%,2.9%,-0.7%,-20.3%,?
CCCCCCC(=O)N(O)C1CC(=O)N(c2ccc(Cl)cc2)C1=O (centres undefined),i,-5.3%,-13.1%,2.31µM*,2.91µM*,?
CCNC(=O)Cc1ccc(NC(=O)N2CCCCc3ccccc32)cc1,i,2.9%,17.1%,-13.7%,-10.5%,?
Cc1ccccc1-n1c(SCC(=O)NC(N)=O)nc2sc(-c3ccccc3)cc2c1=O,i,0.0%,-20.8%,?,?,6.9%
CCCCN(C(=O)CSCc1c(C)noc1C)c1c(N)n(CCCC)c(=O)[nH]c1=O,i,0.7%,0.8%,-2.9%,-5.9%,-16.1%
COC(=O)c1ccc(N2CCCCC2)c(NC(=O)c2ccco2)c1,i,-8.4%,-16.2%,?,23.1µM*,4.0%
O=[N+]([O-])c1ccc(CN2CCCCCC2)cc1,i,14.1%,17.0%,0.2%,-7.9%,-0.2%
Cc1cc(C)c(C)c(S(=O)(=O)NNC(=O)c2cccc(S(=O)(=O)N3CCOCC3)c2)c1C,i,7.4%,5.3%,-16.2%,-23.0%,5.1%
CCc1ccc(N2C(=O)CN(Cc3cc(OC)c(OC)c(OC)c3)C2=S)cc1,i,-7.7%,3.8%,16.4µM*,23.1µM*,?
C[C@]1(OC(=O)/C=C\c2ccccc2)C[C@@H](O)[C@@]2(O)C=CO[C@@H](O[C@H]3O[C@@H](CO)[C@@H](O)[C@@H](O)[C@@H]3O)[C@H]21,i,·,·,·,·,·
CC1Cc2nc(SCC(N)=O)n(Cc3ccccc3)c(=O)c2S1 (centres undefined),i,4.9%,-12.1%,-1.9%,-20.7%,-0.2%
Cc1ccsc1C(=O)N1CCCC(C(=O)c2cc(F)ccc2F)C1 (centres undefined),i,·,4.6%,?,23.1µM*,?
O=C1NC(=O)C(=Cc2ccc3nccc(-c4ccncc4)c3c2)S1,·,6.85µM*,·,·,·,·
O=C(NCCCc1ccccc1)c1nn(-c2ccccc2F)nc1CO,·,·,-10.3%,?,20.6µM*,0.0%
Cc1ccccc1OCc1nnc(SCc2cc(=O)c3ccccc3[nH]2)n1C,i,-27.2%,-9.2%,13µM*,14.6µM*,?
CCC(C(=O)OC)n1cnc2c(cnn2-c2ccc(F)cc2)c1=O (centres undefined),i,3.4%,-5.6%,-26.7%,?,?
CC1Cc2ccccc2N1C(=O)CN1CCC(n2nnc3cc(C(F)(F)F)ccc32)CC1 (centres undefined),?,-21.9%,-28.0%,?,23.1µM*,18.2%
SMILES,ATXN viability,ATXN2 expr inh,HepG2 tox,DT40 TDP1 CPT,DT40 TDP1 no CPT,TGFb inhibitor
Cc1ccc2nc(-c3ccco3)c(Nc3ccc4c(c3)OCCO4)n2c1,i,9.4%,-11.0%,16.4µM*,?,-14.4%
CCCCCCN1C[C@@H](O)[C@H](n2cc(C3CC3)nn2)C[C@@H]1c1ccc(C)cc1,?,1.6%,-16.8%,-19.8%,?,19.7%
Cc1cccc(OCc2nnc(SCC(=O)Nc3cccc(C(=O)N4CCOCC4)c3)n2C)c1,i,5.4%,-16.9%,1.2%,-18.6%,-17.8%
O=C(Cn1cc[n+](CC(=O)c2ccc(Cl)cc2Cl)c1)c1ccc(Cl)cc1Cl,?,-36.7%,-138.7%,?,25.9µM*,?
Cc1ccc2c(c1)N(C(=O)c1ccc(F)cc1)C(C)(C)CC2(C)c1ccccc1 (centres undefined),?,-33.0%,3.3%,?,20.6µM*,1.8%
CC(C)C(=O)N1CCN(c2ccccc2NC(=O)c2ccc([N+](=O)[O-])o2)CC1,?,?,-91.1%,16.4µM*,?,?
Cc1[nH]c2ccccc2c1C(O)c1ccncc1 (centres undefined),i,-3.6%,-50.2%,25.8%,-23.0%,0.0%
CC(=O)Nc1ccc(S(=O)(=O)N2CCN=C2c2ccccc2)cc1,i,2.3%,-3.5%,-7.8%,7.5%,-5.8%
OC(COCC1CC=CCC1)Cn1cnc2ccccc21 (centres undefined),i,0.1%,2.0%,-23.6%,-15.8%,11.0%
CCOC(=O)c1cccc(NC(=O)c2cc3c(=O)n(Cc4ccccc4)ccc3nc2C)c1,i,-23.9%,-22.7%,?,?,?
O=C(COC(=O)CNC(=O)c1cccc(OC(F)F)c1)NNC(=O)c1ccccc1,i,-0.9%,4.0%,-8.6%,6.5%,6.3%
Cc1ccc(NC(=O)CN(C)C(=O)COC(=O)c2ccc(Cl)cc2O)cc1,i,-16.5%,-2.4%,?,-4.8%,1.9%
C[C@@H](NC(=O)Cn1cnc2c(OCc3ccccc3)ncnc21)c1cccc2ccccc12,?,-28.9%,-22.0%,?,?,?
NCCCC[C@H]1CNC(=S)N1CCCCC1CCCCC1,?,-20.3%,-36.8%,9.2µM*,7.31µM*,?
